Measurements from the supplement of paper PMC10849652.
The full data set covers some 7,900 targets. This sample favours those with a hit. About 0.6% of all pairs of compound and target were hits. Unmarked numbers belong to inactive results.

Key:
Assay in all cases: log2 fold change, soluble protein after heating vs DMSO (PISA); higher = thermal stabilisation; K562 cells, 10 uM, 30 min; active = over 0.2 and 3.5 SD of the protein, either way, in both replicates (recomputed)
[1] = compound: CC[C@@H]1C(=O)N(C)c2cnc(Nc3ccc(C(=O)NC4CCN(C)CC4)cc3OC)nc2N1C1CCCC1
Summary of the method: (§1)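 Quantification of soluble protein used TMTpro 16plex LC-MS/MS, with channel sums equalised. Samples were the supernatant after 21,000xg for 90 min of pooled aliquots from K562 cells (2×10^6 cells/mL) treated with 10 μM compound for 30 min, heated for 3 min over 48°C-58°C, and extracted in PBS with 0.5% NP-40 at 4°C. Values, from duplicates, describe thermal stability against control samples on a log2 fold-change scale.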

[2] = compound: CC[C@@H]1C(=O)N(C)c2cnc(Nc3ccc(C(=O)N[C@H]4CC[C@H](N5CCN(CC6CC6)CC5)CC4)cc3OC)nc2N1C(C)C [volasertib]
Summary of the method: as §1

[3] = compound: CC[C@H](C)N1C=C(C2=C(C=C(C=C21)C3=CN=C(C=C3)N4CCNCC4)C(=O)NCC5=C(C=C(NC5=O)C)C)C
Summary of the method: as §1

[4] = compound: CC[C@H](C)[C@@H](C(=O)N[C@@H]([C@@H](C)O)C(=O)N[C@@H](CC(C)C)C(=O)[C@]1(CO1)C)NC(=O)[C@H]([C@@H](C)CC)N(C)C(=O)C [epoxomicin]
Summary of the method: as §1

[5] = compound: CCn1c(C(=O)N(C2CC2)C2CC2)cc2c3c(ncn3C)c(Nc3cc(C)n(C)n3)nc21
Summary of the method: as §1

[6] = compound: CCn1cc(-c2ccnc3[nH]c(-c4cccc(CN(C)C)c4)cc23)c(-c2ccc(NC(=O)N(C)C)cc2)n1
Summary of the method: as §1

[7] = compound: CN(C)CC(=O)Nc1ccc2[nH]c(=O)c3ccccc3c2c1
Summary of the method: as §1

[8] = compound: CN(CCOC1=CC=C(C=C1)C[C@H]2C(=O)NC(=O)S2)C3=CC=CC=N3 (racemic) [rosiglitazone]
Summary of the method: as §1

[9] = compound: CN1C2=C(C3=C1C(=O)N(N=C3)CC4=CC(=CC=C4)N)SC(=C2)S(=O)C
Summary of the method: as §1

[10] = compound: CN1CCC(CNc2ccc3ncc(-c4cccc(OC(F)(F)F)c4)n3n2)CC1
Summary of the method: as §1

[11] = compound: CN1CCN(CCOc2cc(OC3CCOCC3)c3c(Nc4c(Cl)ccc5c4OCO5)ncnc3c2)CC1 [saracatinib]
Summary of the method: as §1

[12] = compound: CN1CCN(c2nc(C3=C(c4c[nH]c5ccccc45)C(=O)NC3=O)c3ccccc3n2)CC1 [sotrastaurin]
Summary of the method: as §1

[13] = compound: CN1CC[C@H](c2c(O)cc(O)c3c(=O)cc(-c4ccccc4Cl)oc23)[C@H](O)C1 [alvocidib]
Summary of the method: as §1

[14] = compound: CN1CCc2c(c3ccccc3n2Cc2ccc(C(=O)NO)cc2)C1 [Tubastatin A]
Summary of the method: as §1

[15] = compound: CNC(=O)C1=CC=CC=C1NC2=NC(=NC=C2Cl)NC3=C(C=C(C=C3)N4CCOCC4)OC
Summary of the method: as §1

[16] = compound: CNC(=O)c1ccc(Nc2ncc(C(F)(F)F)c(NCc3nccnc3N(C)S(C)(=O)=O)n2)cc1 [defactinib]
Summary of the method: as §1

[17] = compound: CNCc1ccc(-c2[nH]c3cc(F)cc4c3c2CCNC4=O)cc1 [rucaparib]
Summary of the method: as §1

[18] = compound: CNc1nc(-c2ccc3c(N)n[nH]c3c2)cc(N2C[C@@H](C(=O)NC3CCCCC3)CC[C@H]2C)n1
Summary of the method: as §1

[19] = compound: COC(=O)N[C@@H](C)CNc1nccc(-c2cn(C(C)C)nc2-c2cc(Cl)cc(NS(C)(=O)=O)c2F)n1 [encorafenib]
Summary of the method: as §1

[20] = compound: COC(=O)[C@H](CCSC)NC(=O)C1=C(C=C(C=C1)NC[C@H](CS)N)C2=CC=CC=C2
Summary of the method: as §1

Chain of UniProt Q8NEW0 (Q8NEW0 whole entry, looked up): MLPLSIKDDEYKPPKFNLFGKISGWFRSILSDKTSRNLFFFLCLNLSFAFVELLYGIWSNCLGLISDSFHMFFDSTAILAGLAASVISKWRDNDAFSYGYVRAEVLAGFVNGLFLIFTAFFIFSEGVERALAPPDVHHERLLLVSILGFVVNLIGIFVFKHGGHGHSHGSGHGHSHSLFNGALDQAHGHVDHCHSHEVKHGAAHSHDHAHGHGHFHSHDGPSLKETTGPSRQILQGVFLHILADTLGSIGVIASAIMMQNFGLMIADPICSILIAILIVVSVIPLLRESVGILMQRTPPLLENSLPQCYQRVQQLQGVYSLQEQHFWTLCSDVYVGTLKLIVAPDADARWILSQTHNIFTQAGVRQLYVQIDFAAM
Chain of UniProt Q8WXA9 (Q8WXA9 whole entry, looked up): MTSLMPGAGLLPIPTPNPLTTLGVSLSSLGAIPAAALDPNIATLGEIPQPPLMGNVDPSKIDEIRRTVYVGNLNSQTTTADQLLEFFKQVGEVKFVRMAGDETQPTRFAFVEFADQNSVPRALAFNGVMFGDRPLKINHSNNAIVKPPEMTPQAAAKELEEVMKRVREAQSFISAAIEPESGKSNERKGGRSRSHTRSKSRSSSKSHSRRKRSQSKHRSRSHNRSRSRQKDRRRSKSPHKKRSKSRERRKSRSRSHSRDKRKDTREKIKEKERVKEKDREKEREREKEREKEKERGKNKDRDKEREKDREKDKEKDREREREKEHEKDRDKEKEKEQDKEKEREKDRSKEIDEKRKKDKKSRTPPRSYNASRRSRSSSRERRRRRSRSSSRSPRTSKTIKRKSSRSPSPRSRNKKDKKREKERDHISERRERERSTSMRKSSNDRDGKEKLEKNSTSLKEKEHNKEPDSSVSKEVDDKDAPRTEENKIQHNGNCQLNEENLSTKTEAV
Chain of UniProt P35610 (P35610 whole entry, looked up): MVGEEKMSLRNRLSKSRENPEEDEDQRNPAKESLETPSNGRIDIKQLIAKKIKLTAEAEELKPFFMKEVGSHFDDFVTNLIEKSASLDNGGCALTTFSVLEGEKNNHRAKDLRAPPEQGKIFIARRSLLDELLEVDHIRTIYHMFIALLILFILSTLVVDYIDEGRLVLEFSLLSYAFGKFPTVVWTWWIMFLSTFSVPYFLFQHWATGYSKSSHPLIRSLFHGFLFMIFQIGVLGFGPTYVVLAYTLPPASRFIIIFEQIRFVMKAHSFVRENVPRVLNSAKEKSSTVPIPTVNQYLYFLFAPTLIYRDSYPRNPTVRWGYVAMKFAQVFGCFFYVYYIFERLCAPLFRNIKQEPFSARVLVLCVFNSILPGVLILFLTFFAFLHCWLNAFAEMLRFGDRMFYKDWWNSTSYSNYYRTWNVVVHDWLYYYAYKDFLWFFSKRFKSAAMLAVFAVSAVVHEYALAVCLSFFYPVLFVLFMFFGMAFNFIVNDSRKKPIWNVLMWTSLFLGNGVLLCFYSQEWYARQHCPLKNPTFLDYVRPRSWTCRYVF
Chain of UniProt P51692 (P51692 whole entry, looked up): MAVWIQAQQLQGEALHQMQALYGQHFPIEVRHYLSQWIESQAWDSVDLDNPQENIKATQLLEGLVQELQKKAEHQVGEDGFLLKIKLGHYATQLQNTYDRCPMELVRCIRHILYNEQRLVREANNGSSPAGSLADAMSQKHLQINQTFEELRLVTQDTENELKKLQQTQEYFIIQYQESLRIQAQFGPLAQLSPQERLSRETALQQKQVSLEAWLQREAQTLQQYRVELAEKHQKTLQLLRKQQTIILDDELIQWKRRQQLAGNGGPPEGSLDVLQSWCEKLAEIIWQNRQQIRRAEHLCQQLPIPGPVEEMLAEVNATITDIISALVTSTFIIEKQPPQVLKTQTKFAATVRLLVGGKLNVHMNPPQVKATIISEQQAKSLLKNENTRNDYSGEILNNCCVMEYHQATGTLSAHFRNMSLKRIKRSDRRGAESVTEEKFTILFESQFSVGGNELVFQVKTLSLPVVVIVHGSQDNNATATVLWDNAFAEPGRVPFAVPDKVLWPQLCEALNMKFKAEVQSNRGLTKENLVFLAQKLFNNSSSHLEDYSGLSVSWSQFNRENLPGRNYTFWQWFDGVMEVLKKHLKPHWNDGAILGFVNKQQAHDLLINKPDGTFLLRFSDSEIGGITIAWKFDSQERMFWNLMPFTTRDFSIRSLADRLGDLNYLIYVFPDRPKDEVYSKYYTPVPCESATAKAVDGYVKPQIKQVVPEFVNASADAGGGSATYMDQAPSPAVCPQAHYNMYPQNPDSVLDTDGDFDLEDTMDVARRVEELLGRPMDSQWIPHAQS
Chain of UniProt Q99523 (Q99523 whole entry, looked up): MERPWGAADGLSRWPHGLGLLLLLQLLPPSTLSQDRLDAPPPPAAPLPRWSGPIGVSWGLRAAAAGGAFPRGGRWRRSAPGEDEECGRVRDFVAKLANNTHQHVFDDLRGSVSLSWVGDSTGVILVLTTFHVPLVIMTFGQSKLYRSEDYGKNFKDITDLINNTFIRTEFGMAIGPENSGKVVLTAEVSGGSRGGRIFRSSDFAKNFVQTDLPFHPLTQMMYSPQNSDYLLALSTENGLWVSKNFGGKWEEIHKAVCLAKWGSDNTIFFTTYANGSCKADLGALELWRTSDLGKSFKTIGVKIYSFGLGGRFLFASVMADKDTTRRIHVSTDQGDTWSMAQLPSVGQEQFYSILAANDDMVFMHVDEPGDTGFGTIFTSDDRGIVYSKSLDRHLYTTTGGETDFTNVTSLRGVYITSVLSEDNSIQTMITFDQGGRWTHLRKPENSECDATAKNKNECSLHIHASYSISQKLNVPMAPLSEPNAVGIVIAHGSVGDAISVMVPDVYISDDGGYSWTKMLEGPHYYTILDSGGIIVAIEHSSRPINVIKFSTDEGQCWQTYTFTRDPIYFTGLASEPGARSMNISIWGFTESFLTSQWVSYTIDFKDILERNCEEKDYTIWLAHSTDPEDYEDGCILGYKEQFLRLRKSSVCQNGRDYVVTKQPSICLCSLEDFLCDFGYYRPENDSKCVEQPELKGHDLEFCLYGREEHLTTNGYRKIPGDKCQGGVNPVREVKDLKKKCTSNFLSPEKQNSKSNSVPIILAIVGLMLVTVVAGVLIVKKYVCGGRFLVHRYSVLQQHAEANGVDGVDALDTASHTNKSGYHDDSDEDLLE
Chain of UniProt Q86UE8 (Q86UE8 whole entry, looked up): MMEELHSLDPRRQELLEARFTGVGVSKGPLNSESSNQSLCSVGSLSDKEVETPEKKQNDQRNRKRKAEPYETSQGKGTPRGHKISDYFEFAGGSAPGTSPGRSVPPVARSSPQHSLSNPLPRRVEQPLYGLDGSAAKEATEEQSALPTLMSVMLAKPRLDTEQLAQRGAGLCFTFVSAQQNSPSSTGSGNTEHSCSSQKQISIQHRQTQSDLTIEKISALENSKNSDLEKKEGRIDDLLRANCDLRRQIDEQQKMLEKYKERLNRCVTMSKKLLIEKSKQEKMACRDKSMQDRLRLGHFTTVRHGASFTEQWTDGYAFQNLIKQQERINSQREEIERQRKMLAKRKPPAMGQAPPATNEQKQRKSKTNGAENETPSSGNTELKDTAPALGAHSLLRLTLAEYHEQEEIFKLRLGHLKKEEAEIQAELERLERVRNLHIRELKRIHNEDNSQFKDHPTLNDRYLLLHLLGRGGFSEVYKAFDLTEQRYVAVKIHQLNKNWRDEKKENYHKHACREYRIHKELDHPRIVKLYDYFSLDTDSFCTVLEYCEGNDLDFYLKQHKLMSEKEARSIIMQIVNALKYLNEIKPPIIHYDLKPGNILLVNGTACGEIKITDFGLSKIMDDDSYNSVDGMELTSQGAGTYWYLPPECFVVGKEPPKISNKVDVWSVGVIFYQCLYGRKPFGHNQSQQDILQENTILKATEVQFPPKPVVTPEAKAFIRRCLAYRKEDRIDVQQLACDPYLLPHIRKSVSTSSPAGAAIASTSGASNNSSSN
Chain of UniProt P30626 (P30626 whole entry, looked up): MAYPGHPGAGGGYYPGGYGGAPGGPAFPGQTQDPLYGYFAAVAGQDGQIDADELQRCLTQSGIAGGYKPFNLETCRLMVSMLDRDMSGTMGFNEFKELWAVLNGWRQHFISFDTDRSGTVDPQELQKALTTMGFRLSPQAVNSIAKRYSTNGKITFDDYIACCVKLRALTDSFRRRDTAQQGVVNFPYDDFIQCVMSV
Chain of UniProt P35270 (P35270 whole entry, looked up): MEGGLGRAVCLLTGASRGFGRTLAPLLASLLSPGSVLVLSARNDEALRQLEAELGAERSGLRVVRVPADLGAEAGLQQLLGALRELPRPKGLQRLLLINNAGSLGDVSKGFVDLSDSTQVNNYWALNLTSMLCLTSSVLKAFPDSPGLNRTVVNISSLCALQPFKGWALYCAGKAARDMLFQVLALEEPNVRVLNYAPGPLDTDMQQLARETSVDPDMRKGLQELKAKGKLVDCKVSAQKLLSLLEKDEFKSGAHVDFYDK

Target | log2 fold change [1] | log2 fold change [2] | log2 fold change [3] | log2 fold change [4] | log2 fold change [5] | log2 fold change [6] | log2 fold change [7] | log2 fold change [8] | log2 fold change [9] | log2 fold change [10] | log2 fold change [11] | log2 fold change [12] | log2 fold change [13] | log2 fold change [14] | log2 fold change [15] | log2 fold change [16] | log2 fold change [17] | log2 fold change [18] | log2 fold change [19] | log2 fold change [20]
SRI (UniProt P30626) | 0.008 | -0.111 | -0.013 | 0.393 (active) | 0.09 | -0.058 | 0.009 | 0.003 | -0.071 | 0.126 | -0.034 | -0.017 | -0.062 | 0.039 | 0.034 | -0.108 | -0.012 | -0.021 | -0.03 | -0.022
STAT5B (UniProt P51692) | -0.221 | -0.333 | 0.36 | 0.004 | -0.037 | 0.052 | 0.105 | -0.003 | -0.063 | -0.045 | -0.231 | -0.083 | -0.023 | 0.045 | -0.053 | -0.33 | 0.105 | 0.138 | 0.073 | -0.052
SPR (UniProt P35270) | 0.02 | 0.165 | 0.013 | -0.054 | 0.412 (active) | 0.073 | 0.153 | 0.008 | -0.184 | 0.012 | 0.318 | 0.052 | 0.064 | -0.014 | -0.053 | 0.237 | 0.043 | 0.026 | -0.065 | -0.021
TLK2 isoform 2 (UniProt Q86UE8) | -0.015 | -0.112 | 0.029 | -0.01 | 0.057 | -0.024 | -0.012 | 0.014 | -0.039 | -0.054 | 0.048 | -0.012 | -0.027 | 0.014 | -0.031 | 0 | -0.051 | -0.003 | -0.006 | 0
SREK1 isoform 2 (UniProt Q8WXA9) | -0.122 | -0.22 | 0.037 | -0.021 | 0.021 | -0.098 | -0.029 | 0.015 | 0.026 | -0.035 | -0.034 | -0.106 | 0.005 | 0.061 | -0.422 | -0.371 | 0.083 | 0.013 | 0.059 | -0.007
SORT1 (UniProt Q99523) | -0.984 (active) | -1.34 (active) | -0.013 | 0.032 | -0.028 | 0.007 | 0.003 | 0.008 | -0.028 | -0.582 (active) | 0.038 | 0.017 | 0.012 | -0.011 | 0.017 | -0.033 | 0 | -0.027 | -0.017 | 0.014
SLC30A7 (UniProt Q8NEW0) | 0.016 | -0.074 | -0.041 | -0.034 | -0.007 | 0.032 | 0.014 | 0.053 | -0.05 | 0.091 | 0.077 | 0.101 | -0.105 | -0.107 | 0.016 | -0.051 | 0.02 | -0.026 | 0.059 | 0.029
SOAT1 (UniProt P35610) | -0.017 | 0.053 | -0.094 | 0.029 | 0.009 | 0.013 | -0.04 | -0.016 | -0.051 | -0.09 | 0.026 | -0.06 | -0.02 | -0.057 | 0.186 | -0.053 | -0.064 | 0.014 | 0.122 | 0.111
